Data on 8 compounds can be found in PubChem BioAssay.

For assay [1], the system named is TLR4-MyD88 interaction (human), BLA complementation. Description: disruptors of TLR4 binding to MyD88 – cell-based, HeLa CL3-4, BLA complementation, FRET ratio, confirmation (AID 941;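 active = mean inhibition across three repeat runs above about 25% carried over from the earlier screen, limit read from the data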;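 note: plate controls were DMSO only for no effect and clavulanic acid blocking BLA at full dose for full effect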). The conditions noted are these: CCF4 FRET ratio, at 8.4 µM, active compounds read high.
A short description of assay [2]: BLA reporter interference in HeLa cells – cell-based, full-length BLA, CCF4 FRET ratio, artefact control for TLR4-MyD88 binding inhibitor project, confirmation (AID 1237;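 active = mean inhibition over three repeats above about 26% taken from the earlier screen, limit read from the data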;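 note: HeLa cells stably expressing beta-lactamase reporter as counterscreen for TLR4-MyD88 inhibitors; 0% = DMSO and 100% = clavulanic acid full inhibition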). The following applies: at 8.4 µM, active compounds read high.
In assay [3] the target is Sphingosine 1-phosphate receptor 4 (Homo sapiens) (UniProt O95977). Description: blockers of human S1P4 signalling – cell-based, confirmation (AID 1524; in the data active = inhibition above about 30%). The conditions noted are these: S1P4-expressing cell line, antagonist mode, reporter read-out; at 4.98 µM; active compounds read high.
Assay [4] deals with Sphingosine 1-phosphate receptor 1 (Homo sapiens) (UniProt P21453). As to the kind of experiment: blockade of human S1P1 receptor – cell-based, counter-screen for S1P4 antagonist project (AID 1564; in the data active = inhibition above about 40%;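 note: receptor stimulated with S1P near its EC80; 0% = agonist stimulated wells and 100% = vehicle only wells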). The conditions noted are these: cell-based S1P1 antagonist counterscreen, at 4.98 µM, active compounds read high.
The target of assay [5] is Protein-arginine deiminase type-4 (Homo sapiens) (UniProt Q9UM07). As to the kind of experiment: protein arginine deiminase 4 blockade, retest – biochemical, fluorescence polarization, confirmation (AID 488796;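 active = mean inhibition across replicates above the hit cutoff set by the earlier primary screen, cut at about 15% in these data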;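 note: inhibitors block active-site labeling by the probe so polarization falls; 0% = PAD4 with probe and DMSO and 100% = probe without PAD4 enzyme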). The conditions noted are these: recombinant PAD4, RCA probe fluorescence polarization; at 6.36 µM; active compounds read high.
Assay [6] addresses Toll-like receptor 9 (Homo sapiens) (UniProt Q9NR96). Description: disruptors of TLR9 binding to MyD88 – cell-based, CHO, BLA complementation, fluorescence, triplicate, confirmation (AID 540250;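 active = mean inhibition across three repeats above about 21% taken from the earlier screen, limit read from the data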;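 note: blue over green emission ratio reports constitutive TLR9 MyD88 association via BLA complementation; 0% = DMSO vehicle wells and 100% = clavulanate BLA inhibitor wells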). The following applies: CCF4 FRET ratio, at 4.98 µM, active compounds read high.
The nature of assay [7]: BLA reporter readout interference – cell-based, fluorescence, artefact control for TLR9-MyD88 binding inhibitor project (AID 540251;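 active = mean inhibition above a 50% cutoff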;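 note: counterscreen of TLR9-MyD88 hits on CMV-driven BLA in CHO-K1 cells; 0% = DMSO alone and 100% = clavulanate blocking BLA; higher means less blue over green ratio so more BLA blockade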). The conditions noted are these: CHO-BLA cells, CCF4 FRET ratio, at 4.98 µM, active compounds read high.
Assay [8] in a line: CHO cell viability loss – luminescence, single concentration, cytotoxicity control for TLR9-MyD88 binding inhibitor project (AID 588336; in the data active = inhibition above about 11%). The conditions noted are these: TLR9-MyD88 CHO cells cytotoxicity, at 4.98 µM, active compounds read high.
Assay [9] addresses Receptor-interacting serine/threonine-protein kinase 2 (Homo sapiens) (UniProt O43353). Description: inhibitors of RIPK2 association with NOD2 – fluorescence, CHO cells, BLA complementation, triplicate, confirmation (AID 624370;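 active = mean inhibition across replicates above a set limit taken from the earlier primary screen, cut at about 21% in these data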;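 note: 0% = DMSO-only wells and the high end = clavulanate BLA-blocked wells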). The following applies: CCF4 FRET, at 4.98 µM, active compounds read high.
A short description of assay [10]: BLA reporter readout interference – cell-based, CHO-K1 CMV-bla, CCF4 FRET, fluorescence, artefact control for NOD2-RIPK2 interaction inhibitor project, confirmation (AID 624371;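 active = mean inhibition above the low-control mean inhibition plus three low-control SD, cut at about 11% in these data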;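 note: 0% = DMSO only wells and 100% = clavulanate high control wells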). The conditions noted are these: CCF4 FRET ratio, counterscreen, at 4.98 µM, active compounds read high.
Assay [11] deals with Photoreceptor-specific nuclear receptor (Homo sapiens) (UniProt Q9Y5X4). Description: retest of NR2E3-NCOR disrupting agonists – cell-based, luminescence, CHO-S two-hybrid, confirmation (AID 624378;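 active = average inhibition above a cutoff equal to the mean inhibition of all tested compounds plus one SD, cut at about 70% in these data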;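 note: 0% = DMSO in NR2E3 cells and 100% = DMSO in cells lacking NR2E3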). The conditions noted are these: CHO-S mammalian two-hybrid NR2E3-NCOR, luciferase luminescence; at 3.98 µM; active compounds read high.
A short description of assay [12]: nonselective effects on VP16 transactivation – cell-based, luminescence, CHO-S, high throughput, counter-screen for NR2E3 agonist project, confirmation (AID 624379;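 active = mean inhibition above a cutoff equal to the average over all tested compounds plus one standard deviation, cut at about 70% in these data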;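 note: 0% = DMSO with VP16-transfected cells and 100% = DMSO with cells lacking VP16; higher means less reporter light so more repression of VP16 activity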). The following applies: CHO-S GAL4-VP16 luciferase reporter, at 3.98 µM, active compounds read high.
The nature of assay [13]: StAR promoter reporter inhibitors, counter-screen for LRH-1 inverse agonist project, cell-based, luminescence, high throughput (AID 651611; in the data active = inhibition above about 28%). The conditions noted are these: StAR promoter luciferase reporter counterscreen, at 3.6 µM, active compounds read high.
Assay [14] concerns the target Nuclear receptor subfamily 5 group A member 2 (Homo sapiens) (UniProt O00482). Description: NR5A2 activity suppression in reporter cells – cell-based, luminescence, confirmation (AID 651613; in the data active = inhibition above about 42%;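 note: HEK293T cells co-transfected with LRH-1 and StAR promoter luciferase reporter; 0% = vehicle wells and 100% = parental cells lacking receptor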). The following applies: cell-based LRH-1 luciferase reporter, inverse agonism; at 3.6 µM; active compounds read high.
The target of assay [15] is Steroidogenic factor 1 (Homo sapiens) (UniProt Q13285). As to the kind of experiment: inverse agonism at SF1 nuclear receptor – cell-based, luminescence, high throughput, counter-screen for LRH-1 inverse agonist project (AID 651614; in the data active = inhibition above about 44%;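 note: cells cotransfected with StAR promoter reporter and SF1 expression vector; 0% = vehicle on cells with receptor and 100% = vehicle on cells lacking receptor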). The following applies: cell-based SF1 luciferase reporter, at 3.6 µM, active compounds read high.
Assay [16] can be described thus: compounds suppressing VP16-driven luciferase signal – cell-based, luminescence, high throughput, counter-screen for LRH-1 inverse agonist project (AID 651615; in the data active = inhibition above about 33%). The conditions noted are these: Gal4-VP16 luciferase reporter cells, at 3.6 µM, active compounds read high.
Assay [17] has as its system transactivating tegument protein VP16 (Human herpesvirus 1). Description: compounds suppressing VP16-driven luciferase signal – cell-based, luminescence, single concentration, counter-screen for SRC2 inhibitor project (AID 652007; in the data active = inhibition above about 36%). The conditions noted are these: cell-based VP16 transactivation luciferase reporter, at 8.9 µM, active compounds read high.
Assay [18] concerns the target Nuclear receptor coactivator 2 (Homo sapiens) (UniProt Q15596). Description: inhibition of GAL4-SRC2 driven luciferase expression – cell-based, luminescence, HEK293, triplicate, confirmation (AID 652008;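 active = mean inhibition above 46.5%, the solvent-only control mean plus 3 SD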;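 note: 0% = DMSO-treated cells and 100% = Gossypol at 36 µM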). The conditions noted are these: HEK293 GAL4-SRC2 luciferase reporter, at 8.9 µM, active compounds read high.
The nature of assay [19]: VP16-driven transactivation reporter suppression – cell-based, luminescence, HEK293, counter-screen for COUP-TFII antagonist project (AID 687007; in the data active = inhibition above about 13%). The conditions noted are these: HEK293 Gal4-VP16 luciferase reporter, at 8.5 µM, active compounds read high.
In assay [20] the target is COUP transcription factor 2 (Homo sapiens) (UniProt P24468). Description: retest of COUP-TFII reporter suppressors – cell-based, luciferase reporter, HEK293, triplicate, confirmation (AID 687008;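 active = mean inhibition over three repeats above a set limit taken from the earlier primary screen, cut at about 38% in these data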;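 note: 100% = cells given the luciferase reporter alone without the COUP-TF2 vector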). The following applies: HEK293 NGFI-A luciferase reporter, luminescence; at 8.5 µM; active compounds read high.
Assay [21] is described as follows: reduced OD of T4-infected AddAB+ E. coli – absorbance, E. coli V3065, T4 phage, triplicate, AddAB inhibitor project, confirmation (AID 488942;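 active = mean inhibition above a set limit taken from the earlier primary screen, cut at about 13% in these data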;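 note: higher means less bacterial growth since AddAB block lets phage replicate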). The following applies: E. coli V3065 expressing H. pylori AddAB, at 11.9 µM, active compounds read high, T4 phage with gene 2 nonsense mutations.
A short description of assay [22]: reduced OD of phage-infected RecBCD+ V66 E. coli – absorbance, mutant T4 phage, counter-screen for AddAB inhibitor project (AID 488955;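 active = mean inhibition above the mean of solvent-only control wells plus 3 SD, cut at about 4% in these data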;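 note: optical density read after an 18 h incubation at 37 °C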). The conditions noted are these: OD growth, at 11.9 µM, active compounds read high.
Assay [23] is described as follows: bacterial growth inhibitors – absorbance, counter-screen for AddAB inhibitor project, confirmation (AID 488956; in the data active = inhibition above about 25%). The conditions noted are these: bacterial viability, absorbance (AddAB counterscreen); at 11.9 µM; active compounds read high.
Assay [24] in a line: reduced OD of V66 E. coli with T4 gene 2 phage – absorbance, RecBCD inhibitor project, confirmation (AID 651982;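 active = mean inhibition over triplicates exceeding the hit threshold derived in the original primary screen, cut at about 11% in these data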). The following applies: E. coli V66 + T4 2- phage, growth OD; at 11.9 µM; active compounds read high.
Assay [25] in a line: bacterial growth inhibition – absorbance, high throughput, counter-screen for RecBCD inhibitor project (AID 651983; in the data active = inhibition above about 20%;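 note: E. coli strain V66 grown with compound alone and no phage infection; 0% = bacteria with DMSO vehicle only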). The following applies: E. coli viability, absorbance (OD) growth; at 11.9 µM; active compounds read high.
Assay [26] is described as follows: reduced optical density, T4-challenged addAB+ bacteria – absorbance, E. coli V3065, T4 phage, counter-screen for RecBCD inhibitor project, confirmation (AID 651984;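 active = mean inhibition above the solvent-only control wells' mean plus 3 SD, cut at about 22% in these data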;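 note: higher means less bacterial growth from phage killing when AddAB is blocked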). The following applies: E. coli expressing H. pylori AddAB + T4 phage, OD growth; at 11.9 µM; active compounds read high; gene 2 mutant T4, recBCD-deleted host.
The subject of assay [27] is HIV-1 integrase (multimerization). As to the kind of experiment: stimulation of HIV-1 integrase oligomerization – biochemical, TR-FRET, counter-screen for LEDGF/p75 integration inhibitor project (AID 1053131; in the data active = activation above about 8.9%). The conditions noted are these: TR-FRET HIV-1 integrase multimerization, at 7.7 µM, active compounds read high.
A short description of assay [28]: compounds disturbing TR-FRET signal readout – biochemical, HIV-1 IN multimerization, artefact control for LEDGF/p75-dependent integration inhibitor project, confirmation (AID 1053135;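 active = inhibition above the mean over all tested compounds plus 3 SD, which no compound reached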;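 note: 0% = integrase with antibodies and DMSO and 100% = antibodies without integrase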). The conditions noted are these: TR-FRET optical interference counterscreen, at 7.7 µM, active compounds read high.
The test system of assay [29] is HIV-1 integrase / human LEDGF/p75 complex. As to the kind of experiment: blockers of LEDGF/p75-dependent integrase activity – biochemical, TR-FRET, confirmation (AID 1053136). The conditions noted are these: TR-FRET LEDGF/p75-dependent HIV-1 integration, at 3.7 µM, active compounds read high.
Assay [30] is described as follows: potentiators of IFN-gamma STAT1 reporter activity – cell-based, HTS, luciferase reporter, confirmation (AID 1262;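 active = activation above a set limit carried over from the earlier primary STAT1 screen, cut at about 140% in these data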;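 note: simple ratio to median IFN-gamma plus DMSO wells so 0% means no light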). The conditions noted are these: NIH 3T3 STAT1-luciferase reporter, IFN-gamma potentiation, luminescence; at 5.7 µM; active compounds read high; 100% = IFN-gamma EC80 alone, no compound.
Assay [31] is described as follows: enhancement of NF-kB transcriptional signalling – cell-based, HEK293T, luciferase luminescence, TNF-alpha, counter-screen for STAT1 activator project (AID 1306;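 active = activation above the mean of solvent-only control wells plus 3 SD, set per campaign, cut at about 130% in these data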;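 note: TNF-alpha given at a submaximal dose yielding about 80% of full reporter signal; values are well signal over median control so 100% means no change and 0% no light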). The following applies: HEK293T NF-kB luciferase reporter, TNF-alpha stimulated, at 5.7 µM, active compounds read high, 100% = TNF-alpha with vehicle only.
For assay [32], the target named is Signal transducer and activator of transcription 3 (Homo sapiens) (UniProt P40763). As to the kind of experiment: enhancers of IL-6 STAT3 transcription – U3A cells, luciferase, luminescence, counter-screen for STAT1 activator project, confirmation (AID 1316;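 active = activation above the solvent-only control well mean plus 3 SD, set per plate batch, cut at about 110% in these data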;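 note: 0% = no luminescence and 100% = median IL-6 plus DMSO wells; higher means more STAT3 reporter activation so hits are non-selective activators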). The conditions noted are these: U3A cells STAT3-luciferase reporter, IL-6, luminescence; at 5.7 µM; active compounds read high; 100 = IL-6 alone, no compound effect; cells lack STAT1.

The target in assay [33] is (Lyso)-N-acylphosphatidylethanolamine lipase (Mus musculus) (UniProt Q8VD66). As to the kind of experiment: mouse ABHD4 hydrolase blockers, triplicate – biochemical, fluorescence polarization, confirmation (AID 720658;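 active = mean inhibition across replicates above the hit cutoff set in the primary screen, cut at about 30% in these data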;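 note: 0% = wild-type ABHD4 with DMSO and 100% = catalytically dead S159A mutant with DMSO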). The following applies: purified mABHD4, FP-Rh probe fluorescence polarization; at 8.92 µM; active compounds read high.
A short description of assay [34]: suppression of KLF5 promoter-driven luciferase – DLD-1 cells, luminescence, confirmation (AID 1834;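 active = inhibition above a set limit taken from the earlier primary screen, cut at about 63% in these data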;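 note: 0% = DMSO wells and 100% = LY294002 at 200 µM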). The conditions noted are these: DLD-1 KLF5 promoter firefly luciferase reporter, at 4 µM, active compounds read high.
A short description of assay [35]: IEC-6 intestinal cell killing – luminescence, triplicate, cytotoxicity control for KLF5 inhibitor project (AID 1905; in the data active = inhibition above about 23%;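 note: cells exposed to compounds for 48 hours before viability read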). The following applies: IEC-6 rat intestinal cells, viability luminescence; at 4 µM; active compounds read high.

Each structure is given as a SMILES string. A number with no mark means an inactive call. The list shows a part of the results. The source made the active and inactive calls. Cut-off read from the data, not from the text of the source, unless noted: active = inhibition above about 14%; inactive = the rest.

Toll-like receptor 9 (Homo sapiens), sequence (Q9NR96 whole entry, looked up): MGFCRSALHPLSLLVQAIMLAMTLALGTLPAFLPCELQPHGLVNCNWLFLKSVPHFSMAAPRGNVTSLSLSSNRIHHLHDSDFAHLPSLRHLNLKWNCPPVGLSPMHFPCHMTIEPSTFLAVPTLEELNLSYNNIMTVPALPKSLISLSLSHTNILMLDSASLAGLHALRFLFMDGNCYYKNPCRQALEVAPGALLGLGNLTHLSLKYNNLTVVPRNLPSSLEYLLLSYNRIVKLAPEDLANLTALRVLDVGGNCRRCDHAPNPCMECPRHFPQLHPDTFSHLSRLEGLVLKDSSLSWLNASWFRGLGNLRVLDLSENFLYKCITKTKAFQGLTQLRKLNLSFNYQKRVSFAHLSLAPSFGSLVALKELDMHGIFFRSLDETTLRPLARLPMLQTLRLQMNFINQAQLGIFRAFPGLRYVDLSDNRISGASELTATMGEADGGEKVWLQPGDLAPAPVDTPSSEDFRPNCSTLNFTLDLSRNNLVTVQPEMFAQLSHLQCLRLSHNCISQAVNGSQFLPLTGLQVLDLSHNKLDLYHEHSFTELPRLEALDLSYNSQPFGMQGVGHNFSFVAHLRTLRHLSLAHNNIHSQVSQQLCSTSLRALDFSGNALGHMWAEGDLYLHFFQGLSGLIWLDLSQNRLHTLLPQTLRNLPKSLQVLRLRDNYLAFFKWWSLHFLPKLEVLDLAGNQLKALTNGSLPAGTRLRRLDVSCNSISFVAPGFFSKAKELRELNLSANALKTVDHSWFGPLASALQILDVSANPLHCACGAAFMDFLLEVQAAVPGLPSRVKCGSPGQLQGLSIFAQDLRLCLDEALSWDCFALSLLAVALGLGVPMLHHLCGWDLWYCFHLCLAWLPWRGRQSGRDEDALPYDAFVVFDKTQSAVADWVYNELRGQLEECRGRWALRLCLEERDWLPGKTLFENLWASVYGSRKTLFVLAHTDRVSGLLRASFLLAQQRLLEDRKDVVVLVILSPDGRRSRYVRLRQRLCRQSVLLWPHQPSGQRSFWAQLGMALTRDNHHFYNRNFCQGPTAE
Receptor-interacting serine/threonine-protein kinase 2 (Homo sapiens), sequence (O43353 whole entry, looked up): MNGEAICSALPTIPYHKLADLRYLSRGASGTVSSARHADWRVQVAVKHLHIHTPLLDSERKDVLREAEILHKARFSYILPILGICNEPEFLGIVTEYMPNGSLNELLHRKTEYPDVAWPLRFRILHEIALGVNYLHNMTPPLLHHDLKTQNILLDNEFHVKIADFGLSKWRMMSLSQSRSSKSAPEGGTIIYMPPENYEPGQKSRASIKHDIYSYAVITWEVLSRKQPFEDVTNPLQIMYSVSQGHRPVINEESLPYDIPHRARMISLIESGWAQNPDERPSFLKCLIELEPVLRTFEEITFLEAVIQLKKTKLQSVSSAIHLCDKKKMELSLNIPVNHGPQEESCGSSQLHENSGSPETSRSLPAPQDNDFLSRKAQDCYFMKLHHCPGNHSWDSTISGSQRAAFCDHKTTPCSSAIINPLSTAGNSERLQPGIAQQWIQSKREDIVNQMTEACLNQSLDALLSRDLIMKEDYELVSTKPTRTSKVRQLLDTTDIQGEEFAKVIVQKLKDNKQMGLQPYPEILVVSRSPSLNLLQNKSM
Sphingosine 1-phosphate receptor 1 (Homo sapiens), sequence (P21453 whole entry, looked up): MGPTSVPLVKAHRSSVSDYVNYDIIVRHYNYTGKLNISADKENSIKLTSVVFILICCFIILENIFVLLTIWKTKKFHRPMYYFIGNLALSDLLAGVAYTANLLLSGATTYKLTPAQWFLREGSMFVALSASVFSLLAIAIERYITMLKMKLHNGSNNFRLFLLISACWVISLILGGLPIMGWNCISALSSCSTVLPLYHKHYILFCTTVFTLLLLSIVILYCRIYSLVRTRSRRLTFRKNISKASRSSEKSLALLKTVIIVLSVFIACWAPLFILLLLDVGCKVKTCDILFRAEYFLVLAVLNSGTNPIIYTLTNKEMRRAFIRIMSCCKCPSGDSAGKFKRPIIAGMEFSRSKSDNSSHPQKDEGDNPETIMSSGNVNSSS
Sphingosine 1-phosphate receptor 4 (Homo sapiens), sequence (O95977 whole entry, looked up): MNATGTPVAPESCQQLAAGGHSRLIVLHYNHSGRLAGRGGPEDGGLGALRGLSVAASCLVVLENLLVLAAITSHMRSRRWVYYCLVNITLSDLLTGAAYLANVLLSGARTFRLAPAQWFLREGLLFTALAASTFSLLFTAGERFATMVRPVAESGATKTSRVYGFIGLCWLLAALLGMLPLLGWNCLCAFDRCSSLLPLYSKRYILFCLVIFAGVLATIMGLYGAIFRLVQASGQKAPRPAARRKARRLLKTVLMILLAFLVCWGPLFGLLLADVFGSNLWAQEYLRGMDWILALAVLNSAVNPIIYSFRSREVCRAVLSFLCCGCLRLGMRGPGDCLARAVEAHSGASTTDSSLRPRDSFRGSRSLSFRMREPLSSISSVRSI
Photoreceptor-specific nuclear receptor (Homo sapiens), sequence (Q9Y5X4 whole entry, looked up): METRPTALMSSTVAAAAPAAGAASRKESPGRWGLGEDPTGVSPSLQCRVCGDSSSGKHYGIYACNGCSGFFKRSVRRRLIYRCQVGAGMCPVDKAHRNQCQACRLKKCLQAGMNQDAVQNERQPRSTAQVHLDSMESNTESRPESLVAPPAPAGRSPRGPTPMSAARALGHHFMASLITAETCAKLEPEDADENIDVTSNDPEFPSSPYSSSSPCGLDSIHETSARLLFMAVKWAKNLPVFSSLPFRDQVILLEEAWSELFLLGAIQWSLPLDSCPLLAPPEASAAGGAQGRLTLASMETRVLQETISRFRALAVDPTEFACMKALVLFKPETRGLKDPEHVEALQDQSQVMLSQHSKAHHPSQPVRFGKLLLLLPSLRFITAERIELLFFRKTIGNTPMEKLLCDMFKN
Protein-arginine deiminase type-4 (Homo sapiens), sequence (Q9UM07 whole entry, looked up): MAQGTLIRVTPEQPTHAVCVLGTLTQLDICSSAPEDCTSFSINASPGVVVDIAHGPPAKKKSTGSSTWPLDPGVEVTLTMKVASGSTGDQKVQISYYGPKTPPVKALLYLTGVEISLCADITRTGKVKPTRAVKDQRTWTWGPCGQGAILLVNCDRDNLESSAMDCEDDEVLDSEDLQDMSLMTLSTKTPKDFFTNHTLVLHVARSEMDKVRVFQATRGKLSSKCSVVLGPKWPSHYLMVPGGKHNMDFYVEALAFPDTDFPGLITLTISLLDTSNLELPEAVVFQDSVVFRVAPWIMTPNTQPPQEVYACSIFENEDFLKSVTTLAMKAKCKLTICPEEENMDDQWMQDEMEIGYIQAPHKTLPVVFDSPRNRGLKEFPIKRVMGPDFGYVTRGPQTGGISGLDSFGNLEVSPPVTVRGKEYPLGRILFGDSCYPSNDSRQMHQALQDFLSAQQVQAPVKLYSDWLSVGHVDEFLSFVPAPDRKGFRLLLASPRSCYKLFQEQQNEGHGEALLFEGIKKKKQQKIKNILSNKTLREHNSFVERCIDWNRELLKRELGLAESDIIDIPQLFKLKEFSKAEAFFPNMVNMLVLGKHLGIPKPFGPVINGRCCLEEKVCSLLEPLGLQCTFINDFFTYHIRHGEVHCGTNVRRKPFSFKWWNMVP
Nuclear receptor subfamily 5 group A member 2 (Homo sapiens), sequence (O00482 whole entry, looked up): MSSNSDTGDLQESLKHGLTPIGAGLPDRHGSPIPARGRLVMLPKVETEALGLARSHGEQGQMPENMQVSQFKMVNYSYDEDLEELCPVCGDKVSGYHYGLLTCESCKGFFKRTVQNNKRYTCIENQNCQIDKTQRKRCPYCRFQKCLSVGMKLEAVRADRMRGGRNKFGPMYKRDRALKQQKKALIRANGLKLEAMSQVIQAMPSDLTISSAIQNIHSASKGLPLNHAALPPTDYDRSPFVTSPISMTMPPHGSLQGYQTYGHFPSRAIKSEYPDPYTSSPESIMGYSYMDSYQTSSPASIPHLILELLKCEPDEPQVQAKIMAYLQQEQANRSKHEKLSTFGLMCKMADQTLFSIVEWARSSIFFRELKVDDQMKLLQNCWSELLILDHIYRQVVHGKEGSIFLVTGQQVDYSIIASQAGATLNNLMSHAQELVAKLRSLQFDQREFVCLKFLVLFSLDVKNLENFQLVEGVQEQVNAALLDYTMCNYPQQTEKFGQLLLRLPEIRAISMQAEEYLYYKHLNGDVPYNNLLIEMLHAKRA
Steroidogenic factor 1 (Homo sapiens), sequence (Q13285 whole entry, looked up, the tested form may be a part): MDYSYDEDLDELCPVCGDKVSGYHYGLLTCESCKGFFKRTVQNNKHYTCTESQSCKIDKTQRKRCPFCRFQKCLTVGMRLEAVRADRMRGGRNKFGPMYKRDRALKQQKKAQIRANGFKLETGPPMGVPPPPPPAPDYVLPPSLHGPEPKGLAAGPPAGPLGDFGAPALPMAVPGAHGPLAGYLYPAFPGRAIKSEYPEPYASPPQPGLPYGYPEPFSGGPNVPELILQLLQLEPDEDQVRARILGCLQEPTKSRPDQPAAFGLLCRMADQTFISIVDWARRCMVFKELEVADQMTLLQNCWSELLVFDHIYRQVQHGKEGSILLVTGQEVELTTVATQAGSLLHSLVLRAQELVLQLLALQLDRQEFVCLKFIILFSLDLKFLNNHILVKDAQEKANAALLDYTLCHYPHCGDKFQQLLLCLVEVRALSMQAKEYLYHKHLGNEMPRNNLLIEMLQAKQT
(Lyso)-N-acylphosphatidylethanolamine lipase (Mus musculus), sequence (Q8VD66 whole entry, looked up): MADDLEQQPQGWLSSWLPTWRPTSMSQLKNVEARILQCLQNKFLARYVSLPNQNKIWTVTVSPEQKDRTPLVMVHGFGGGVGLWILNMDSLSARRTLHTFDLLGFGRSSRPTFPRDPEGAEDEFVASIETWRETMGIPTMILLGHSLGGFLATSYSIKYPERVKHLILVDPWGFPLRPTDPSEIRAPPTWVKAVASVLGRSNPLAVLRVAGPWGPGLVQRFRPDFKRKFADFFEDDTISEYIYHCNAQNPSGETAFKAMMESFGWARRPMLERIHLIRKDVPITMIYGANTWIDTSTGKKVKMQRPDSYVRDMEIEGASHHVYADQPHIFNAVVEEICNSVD

Turning to `O=C(Nc1ccccc1Cl)/C(Cl)=C(\Cl)S(=O)c1ccccc1` (stereo not given), the inhibition in assay [1] was 11.5%; in [2], 14.5%; in [3], 117% (active); in assay [4], 39.3%; in assay [5], 14.2%; in assay [6], 39.3% (active). Moreover, the inhibition in [7] was 24.5%; in assay [8], 96.4% (active); in [9], 78.8% (active); in assay [10] it was 37.3% (active); in assay [11], 90.1% (active); in [12] it was 47.4%. In addition, the inhibition in [13] is 57.7% (active); in [14], 88.7% (active); in [15], 80.1% (active); in assay [16], 80.8% (active); in assay [17] it was 94.7% (active); in [18], 95.9% (active). Besides, the results for the inhibition in [19] and in assay [20] were 78.8% (active) and 101% (active), respectively.
On to `Cn1ccc(=Nc2ccc(NC(=O)c3ccc(N=c4ccn(C)c5ccc([N+](=O)[O-])cc45)cc3)cc2)cc1`, for which the inhibition was 99.9% (active) in [21]; 101% (active) in assay [22]; 101% (active) in assay [23]; 101% (active) in assay [24]; -7.32% in assay [25]; 102% (active) in [26]. Besides, the results for the inhibition in assay [28] and in assay [29] were 2.56% and 21% (active), respectively. Moreover, the activation in assay [27] was -0.71%.
On to `CC(=O)Nc1cccc(-c2cnc3ccccc3n2)c1`, for which the activation (% of control) is 165% (active) in assay [30], 126% in assay [31] and 101% in assay [32].
The corresponding values for `Cc1cccc(-c2noc(-c3ccc(F)cc3)n2)c1` are 222% (active), 133% and 119% (active).
Take `CCN(CC)CCCC(C)n1c2nc(=O)[nH]c(=O)c-2nc2cc(Cl)ccc21` (stereo not given): the inhibition in [6] is 12.3%; in [7], 14.8%; in [8] it was -0.12%; in assay [9] it was 38.1% (active); in [10] it was 40% (active); in assay [33], 44.4% (active). Moreover, the inhibition in assay [28] was -7.01%; in [29] it was 59.8% (active). For the same compound, the activation in [27] was 2.04%.
In the case of `C=CC1=C(C(=O)O)N2C(=O)[C@@H](NC(=O)/C(=N\OCC(=O)O)c3csc(N)n3)[C@H]2SC1`, the inhibition was 103% (active) in [21]; 103% (active) in [22]; 104% (active) in assay [23]; 102% (active) in assay [24]; 104% (active) in assay [25]; 104% (active) in assay [26]. Also, the inhibition in [28] was -430%; in assay [29] it was 62.9% (active). The activation in [27] was 85.5% (active).
Consider `COc1ccc(/C=N/Nc2nc3ccccc3o2)cc1OC`, for which the activation (% of control) in assay [30] is 208% (active); in assay [31], 133%; in [32], 108%.
`COc1ccc(NC(=O)/C(Cl)=C(/Cl)S(=O)Cc2ccc(C)cc2)cn1` (stereo not given): the inhibition in [3] was 121% (active); in [4], 117% (active); in [34], 109% (active); in assay [35] it was 87% (active).
